Test results reported in ChEMBL document CHEMBL1157539, “Thousands of chemical starting points for antimalarial lead identification” (Nature, 2010).

system: Plasmodium falciparum; test: GSK_TCMDC: Inhibition of Plasmodium falciparum 3D7 in whole red blood cells, using parasite LDH activity as an index of growth. Test compounds present at 2uM; assay type: functional

SMILES | Inhibition [%]
CC1(C)N=C(N)N=C(N)N1c1ccc2ccccc2c1.Cl | 95
N=C(N)Nc1nc(-c2cccc(NC(=O)Cc3ccccc3)c2)cs1 | 99
COc1ccc(CN(C)Cc2cc(C(C)C)c(C)cc2O)cc1F | 98
CCNC(=O)c1ccc2c(c1)c(C)c(C)n2Cc1ccc(F)cc1 | 93
CCOc1cc(C(=O)N[C@@H](Cc2ccccc2)[C@H](O)CNC(C)(C)c2cccc(OC)c2)cc(N2CCCS2(=O)=O)c1 | 99
COc1ccc2nc(C)cc(Nc3ccc(N4CCN(C)CC4)cc3)c2c1 | 100
CC(C)c1ccc(NC(=O)c2ccc(C(=O)NCC3CCN(CC4CCCCC4)CC3)cc2)cc1.O=C(O)C(F)(F)F | 92
OC[C@H](Nc1nc(C(Oc2ccccc2)c2ccccc2)nc2[nH]ncc12)c1ccccc1 (stereo not given in full) | 98
CCCCN1CCN(CC(O)CNC(=O)Nc2ccc(Cl)cc2)CC1.O=C(O)C(F)(F)F (stereo not given) | 100
Fc1cccc(Nc2nc(NCc3ccc(Cl)c(Cl)c3)nc(Nc3cccc(F)c3)n2)c1 | 99
COc1ccc(-c2onc(C(F)(F)F)c2-c2ccc(Br)cc2)c(O)c1 | 99
CCN(CC)CCN(Cc1ccc(-c2ccc(C(F)(F)F)cc2)nc1)C(=O)Cn1cc(Cc2cnn(C)c2)c(=O)n2nc(-c3ccccc3)cc12.O=C(O)C(O)C(O)C(=O)O | 97
CN1CCc2ccc(NC(=O)Nc3ccc(Cl)c(Cl)c3)cc2C1 | 80
CCCNCc1ccc(-c2ccc(CN(CCOC)C(=O)c3nn(-c4ccccc4)nc3C)cc2)nc1.O=C(O)C(F)(F)F | 99
CCCCCc1ccc(N2C(N)=NC(N)=NC2(C)C)cc1.Cl | 95
Cl.N#Cc1ccc2c(c1)CCN(CCC1CCC(NC(=O)c3ccc(-c4ccccc4)s3)CC1)CC2 (stereo not given) | 99
CCCNC[C@@H](O)[C@H](Cc1ccccc1)NC(=O)c1cc(NCC)cc(N2CCCC2=O)c1 | 100
CN(C)Cc1ccc(-c2cccc(NC(=O)c3cccc(Cl)c3)c2)cc1.O=C(O)C(F)(F)F | 96
Cc1ccc(Nc2nc(NN=Cc3ccc(-c4ccc([N+](=O)[O-])cc4)o3)nc(N3CCOCC3)n2)cc1Cl | 95
CCCCCCNc1c2ccccc2nc2ccccc12.Cl | 97

SMILES | Inhibition [%]
Cc1cc2nc(-c3cccc(C(=O)NC4CCN(Cc5ccccc5)CC4)c3)[nH]c2cc1C | 100
COc1ccc2nc(C)cc(N/N=C/c3ccc([N+](=O)[O-])o3)c2c1 | 100
CC(C)CCCC(C)(C)NC[C@@H](O)[C@H](Cc1ccccc1)NC(=O)c1cc(NC(C)C)cc(N2CCCCS2(=O)=O)c1.O=CO | 98
Cc1nnc2c(NC(=O)NC3CCCC3)cc3cc(-c4ccc(CN5CCCCC5)cc4)ccc3n12 | 99
COc1ccc2c(N/N=C/c3ccccc3[N+](=O)[O-])ccnc2c1 | 100
COc1cc(F)c2nccc([C@@H](O)CN3CCC(NCc4ccc5c(n4)NC(=O)CS5)C(F)C3)c2c1.Cl (stereo not given in full) | 87
Cn1cncc1-c1ccc2c(-c3ccsc3)cnc(N)c2c1 | 97
Cc1cc(C)cc(NC(=S)NCCCCN2CCN(c3cccc(Cl)c3)CC2)c1 | 88
CCN(CC)CCNC(=O)/C(=C/C=C/c1cc2cc(Cl)c(Cl)cc2[nH]1)OC | 88
Cc1cccc2nc(-c3ccc(-c4ccc(CN5CCC(N)C5)cc4)s3)[nH]c12.O=C(O)C(F)(F)F (stereo not given) | 100
COc1c(F)ccc2ncc(Cl)c(CCN3CCC(NCc4ccc5c(n4)NC(=O)CS5)CC3)c12.Cl | 98
COc1c(C2CCN(CCCCNC(=O)c3cccc(-c4ccc(C(F)(F)F)cc4)c3)CC2)ccc2c1CCCC2 | 92
CC(C)c1ccc(-c2noc(SCC(=O)N(C)c3ccc(F)cc3)n2)cc1 | 84
O=C(Cc1ccc(F)cc1)NC1CCN(c2ccnc3cc(Cl)ccc23)C1.O=C(O)C(F)(F)F (stereo not given) | 99
Cl.Nc1c2c(nc3ccc(C(=O)Nc4cc(I)c(O)c(I)c4)cc13)CCCC2 | 96
CCC(Nc1noc(-c2c(-c3ccccc3)noc2C)n1)c1ccccc1 (stereo not given) | 99
CC(C)Cn1cc(C2CCN(CCN3CCC(CNC(=O)c4ccc(-c5ccc(C#N)cc5)cc4)CC3)CC2)c2ccccc21 | 100
CCc1nc2nc(C)cc(Nc3cc(C)cc(C)c3)n2n1 | 96
CN1CCN(CC(=O)Nc2cccc(-c3ccc(-c4nc5cc(C(F)(F)F)ccc5[nH]4)s3)c2)CC1 | 100
CC(C)(C)c1ccc(-c2csc(NC(=O)CC(c3ccccc3)c3ccccc3)n2)cc1 | 86

system: Plasmodium falciparum; test: GSK_TCMDC: Inhibition of Plasmodium falciparum Dd2 in whole red blood cells, using parasite LDH activity as an index of growth. Test compounds present at 2uM; assay type: functional

SMILES | Inhibition [%]
CC1(C)N=C(N)N=C(N)N1c1ccc2ccccc2c1.Cl | 0
N=C(N)Nc1nc(-c2cccc(NC(=O)Cc3ccccc3)c2)cs1 | 9
COc1ccc(CN(C)Cc2cc(C(C)C)c(C)cc2O)cc1F | 98
CCNC(=O)c1ccc2c(c1)c(C)c(C)n2Cc1ccc(F)cc1 | 91
CCOc1cc(C(=O)N[C@@H](Cc2ccccc2)[C@H](O)CNC(C)(C)c2cccc(OC)c2)cc(N2CCCS2(=O)=O)c1 | 99
COc1ccc2nc(C)cc(Nc3ccc(N4CCN(C)CC4)cc3)c2c1 | 3
CC(C)c1ccc(NC(=O)c2ccc(C(=O)NCC3CCN(CC4CCCCC4)CC3)cc2)cc1.O=C(O)C(F)(F)F | 18
OC[C@H](Nc1nc(C(Oc2ccccc2)c2ccccc2)nc2[nH]ncc12)c1ccccc1 (stereo not given in full) | 45
CCCCN1CCN(CC(O)CNC(=O)Nc2ccc(Cl)cc2)CC1.O=C(O)C(F)(F)F (stereo not given) | 99
Fc1cccc(Nc2nc(NCc3ccc(Cl)c(Cl)c3)nc(Nc3cccc(F)c3)n2)c1 | 7
COc1ccc(-c2onc(C(F)(F)F)c2-c2ccc(Br)cc2)c(O)c1 | 77
CCN(CC)CCN(Cc1ccc(-c2ccc(C(F)(F)F)cc2)nc1)C(=O)Cn1cc(Cc2cnn(C)c2)c(=O)n2nc(-c3ccccc3)cc12.O=C(O)C(O)C(O)C(=O)O | 95
CN1CCc2ccc(NC(=O)Nc3ccc(Cl)c(Cl)c3)cc2C1 | 22
CCCNCc1ccc(-c2ccc(CN(CCOC)C(=O)c3nn(-c4ccccc4)nc3C)cc2)nc1.O=C(O)C(F)(F)F | 71
CCCCCc1ccc(N2C(N)=NC(N)=NC2(C)C)cc1.Cl | 1
Cl.N#Cc1ccc2c(c1)CCN(CCC1CCC(NC(=O)c3ccc(-c4ccccc4)s3)CC1)CC2 (stereo not given) | 36
CCCNC[C@@H](O)[C@H](Cc1ccccc1)NC(=O)c1cc(NCC)cc(N2CCCC2=O)c1 | 76
CN(C)Cc1ccc(-c2cccc(NC(=O)c3cccc(Cl)c3)c2)cc1.O=C(O)C(F)(F)F | 12
Cc1ccc(Nc2nc(NN=Cc3ccc(-c4ccc([N+](=O)[O-])cc4)o3)nc(N3CCOCC3)n2)cc1Cl | 47
CCCCCCNc1c2ccccc2nc2ccccc12.Cl | 32

SMILES | Inhibition [%]
Cc1cc2nc(-c3cccc(C(=O)NC4CCN(Cc5ccccc5)CC4)c3)[nH]c2cc1C | 13
COc1ccc2nc(C)cc(N/N=C/c3ccc([N+](=O)[O-])o3)c2c1 | 100
CC(C)CCCC(C)(C)NC[C@@H](O)[C@H](Cc1ccccc1)NC(=O)c1cc(NC(C)C)cc(N2CCCCS2(=O)=O)c1.O=CO | 98
Cc1nnc2c(NC(=O)NC3CCCC3)cc3cc(-c4ccc(CN5CCCCC5)cc4)ccc3n12 | 93
COc1ccc2c(N/N=C/c3ccccc3[N+](=O)[O-])ccnc2c1 | 97
COc1cc(F)c2nccc([C@@H](O)CN3CCC(NCc4ccc5c(n4)NC(=O)CS5)C(F)C3)c2c1.Cl (stereo not given in full) | 80
Cn1cncc1-c1ccc2c(-c3ccsc3)cnc(N)c2c1 | 72
Cc1cc(C)cc(NC(=S)NCCCCN2CCN(c3cccc(Cl)c3)CC2)c1 | 13
CCN(CC)CCNC(=O)/C(=C/C=C/c1cc2cc(Cl)c(Cl)cc2[nH]1)OC | 31
Cc1cccc2nc(-c3ccc(-c4ccc(CN5CCC(N)C5)cc4)s3)[nH]c12.O=C(O)C(F)(F)F (stereo not given) | 98
COc1c(F)ccc2ncc(Cl)c(CCN3CCC(NCc4ccc5c(n4)NC(=O)CS5)CC3)c12.Cl | 29
COc1c(C2CCN(CCCCNC(=O)c3cccc(-c4ccc(C(F)(F)F)cc4)c3)CC2)ccc2c1CCCC2 | 45
CC(C)c1ccc(-c2noc(SCC(=O)N(C)c3ccc(F)cc3)n2)cc1 | 77
O=C(Cc1ccc(F)cc1)NC1CCN(c2ccnc3cc(Cl)ccc23)C1.O=C(O)C(F)(F)F (stereo not given) | 85
Cl.Nc1c2c(nc3ccc(C(=O)Nc4cc(I)c(O)c(I)c4)cc13)CCCC2 | 64
CCC(Nc1noc(-c2c(-c3ccccc3)noc2C)n1)c1ccccc1 (stereo not given) | 85
CC(C)Cn1cc(C2CCN(CCN3CCC(CNC(=O)c4ccc(-c5ccc(C#N)cc5)cc4)CC3)CC2)c2ccccc21 | 98
CCc1nc2nc(C)cc(Nc3cc(C)cc(C)c3)n2n1 | 96
CN1CCN(CC(=O)Nc2cccc(-c3ccc(-c4nc5cc(C(F)(F)F)ccc5[nH]4)s3)c2)CC1 | 95
CC(C)(C)c1ccc(-c2csc(NC(=O)CC(c3ccccc3)c3ccccc3)n2)cc1 | 64
